Test results published in the supplement of paper PMC10981050.
Several values for one entry are separate records, joined by “and”; a condition that tells them apart may be missing. Identical values can stand only once. Counter-ions that a name gives are not always drawn.

What was measured:
Assay in all cases: cell viability relative to vehicle control; higher = less cytotoxic
Settings in all cases: 10 µM
[1] = tested on: K562
Outline: (§1)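 Mutant clones made by CRISPR editing and their isogenic wild-type counterparts, from four leukaemia lines, were exposed to a single 10 µM dose of each library compound for 48 h. The supernatant was then removed and CellTiter-Glo luminescence was read. Viability was reported as percent of the on-plate vehicle control.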

[2] = tested on: MARIMO
Outline: as §1

[3] = tested on: MOLM14
Outline: as §1

[4] = tested on: OCI-AML2
Outline: as §1

Row | Structure (SMILES) | cell viability ([1]; SRSF2 genotype: SRSF2 P95H/wt) | cell viability ([1]; SRSF2 genotype: SRSF2 wt/wt) | cell viability ([2]; SRSF2 genotype: SRSF2 P95H/wt) | cell viability ([2]; SRSF2 genotype: SRSF2 wt/wt) | cell viability ([3]; SRSF2 genotype: SRSF2 P95H/wt) | cell viability ([3]; SRSF2 genotype: SRSF2 wt/wt) | cell viability ([4]; SRSF2 genotype: P95H/wt) | cell viability ([4]; SRSF2 genotype: wt/wt)
1 | CCC/N=C1\S/C(=C\c2ccc(OC[C@H](O)CO)c(Cl)c2)C(=O)N1c1ccccc1C | 89.5% and 93.7% | 89.6% | 105% | 98.3% | 94.5% | 93.5% | 108% | 95.2%
2 | O=C(NCc1ccccc1)c1csc(Nc2ccncn2)n1 [Thiazovivin] | 100% and 101% | 100% | 80.5% | 94.7% | 37.8% | 86.8% | 46% | 49.5%
3 | Cc1cc(=O)oc2ccc(O)cc12 [6-Hydroxy-4-methylcoumarin] | 111% and 101% | 107% | 107% | 97% | 101% | 103% | 96% | 104%
4 | N=C1S/C(=C\c2ccc(-c3ccc4c(c3)C(=O)NC4=O)o2)C(=O)N1c1ccc(Br)cc1 [Bioymifi] | 95.1% and 88.2% | 87.4% | 99% | 101% | 90.1% | 93.1% | 96.6% | 93.1%
5 | CC(C)=CCC/C(C)=C/CC/C(C)=C/CCC(=O)OC/C=C(\C)CCC=C(C)C [Gefarnate] | 106% and 102% | 96.4% | 99.7% | 110% | 96.4% | 102% | 89.7% | 93.5%
6 | COc1cc(-c2oc3cc(O)cc(O)c3c(=O)c2OC2OC(COC3OC(C)C(O)C(O)C3O)C(O)C(O)C2OC2OC(C)C(O)C(O)C2O)ccc1O (stereo not drawn) [Typhaneoside] | 103% | 98.7% | 93.9% | 106% | 98.5% | 106% | 110% | 105%
7 | CCc1ccc(CCOc2ccc(CC3SC(=O)NC3=O)cc2)nc1 (stereo not drawn) [Pioglitazone hydrochloride (Actos)] | 100% and 97% | 93.4% | 104% | 102% | 96.4% | 100% | 95.7% | 93.5%
8 | COc1cc2nc(N(C)CCCNC(=O)C3CCCO3)nc(N)c2cc1OC (stereo not drawn) [Alfuzosin hydrochloride (Uroxatral)] | 97% and 98.6% | 95.3% | 91.3% | 98.1% | 96.7% | 97.5% | 90.7% | 103%
9 | CC(=O)OCC(=O)[C@@]1(O)CC[C@H]2[C@@H]3CCC4=CC(=O)CC[C@]4(C)[C@@]3(F)[C@@H](O)C[C@@]21C [Fludrocortisone acetate] | 110% and 103% | 104% | 105% | 109% | 111% | 102% | 113% | 119%
10 | CC(OC(=O)OC1CCCCC1)OC(=O)C1=C(CSc2nnnn2CCN(C)C)CS[C@@H]2[C@H](NC(=O)Cc3csc(N)n3)C(=O)N12 (stereo partly drawn) [Cefotiam Hexetil Hydrochloride] | 105% and 98.2% | 93.7% | 87.5% | 94.9% | 89.9% | 94.3% | 90% | 93.8%
11 | Clc1ccc2c(c1)CCc1cccnc1C2=C1CCNCC1 [Desloratadine] | 90.9% and 102% | 93.2% | 80.7% | 83.5% | 88.8% | 94.3% | 94.8% | 81.9%
12 | CO/N=C(\C(=O)N[C@@H]1C(=O)N2C(C(=O)O)=C(Cn3ccc(=N)n3CCO)CS[C@H]12)c1csc(N)n1 [Cefoselis sulfate] | 95.5% and 104% | 94% | 92.6% | 98% | 100% | 101% | 103% | 96.8%
13 | COc1ccccc1OCC(O)CN1CCN(CC(=O)Nc2c(C)cccc2C)CC1 (stereo not drawn) [Ranolazine (Ranexa)] | 99.1% and 96.1% | 91.9% | 96.6% | 102% | 97.8% | 99.2% | 94.9% | 102%
14 | COc1ccc(/C=C/C(=O)C2(C(=O)/C=C/c3ccc(OC)c(OC)c3)CCCCC2)cc1OC | 5.82% and 13.9% | 10.6% | 2.25% | 2.73% | 0.4% | 0.31% | 0.35% | 0.43%
15 | O=C1CC(c2c[nH]c3ccc(F)cc23)C(=O)N1 (stereo not drawn) | 103% | 111% | 100% | 102% | 103% | 108% | 100% | 101%
16 | CNS(=O)(=O)CCc1ccc2[nH]cc(C3CCN(C)CC3)c2c1 [Naratriptan HCl] | 104% and 100% | 104% | 97.3% | 110% | 107% | 104% | 102% | 113%
17 | CCCc1nc(C)c2c(=O)[nH]c(-c3cc(S(=O)(=O)N4CCN(CC)CC4)ccc3OCC)nn12 [Vardenafil Hydrochloride Trihydrate (Vivanza] | 99.1% and 107% | 97.1% | 110% | 108% | 105% | 106% | 135% | 115%
18 | COC[C@H](NC(=O)c1cnc(C)s1)C(=O)N[C@@H](COC)C(=O)N[C@@H](Cc1ccccc1)C(=O)[C@@]1(C)CO1 [Oprozomib (ONX 0912)] | 0.73% and 1.14% | 1.05% | 0.37% | 0.74% | 0.16% | 0.2% | 0.2% | 0.17%
19 | CC(=O)Oc1cc2c(s1)CCN(C(C(=O)C1CC1)c1ccccc1F)C2 (stereo not drawn) [Prasugrel (Effient)] | 26.1% and 36.8% | 32.7% | 9.74% | 14.8% | 23.1% | 6.67% | 20.9% | 23.1%
20 | CN(C/C=C/C#CC(C)(C)C)Cc1cccc2ccccc12 [Terbinafine hydrochloride (Lamisil)] | 88.5% and 88.7% | 90.3% | 87.8% | 105% | 86.8% | 99.9% | 87.4% | 97.6%
21 | Cc1[nH]nc(C(F)(F)F)c1Cc1sc2c(c1C(=O)N1C[C@](C)(O)CO1)c(=O)n(C)c(=O)n2C(C)C | 40% and 62.9% | 61.3% | 90.5% | 103% | 92.8% | 89.3% | 99.7% | 99.9%

Row | Structure (SMILES) | cell viability ([1]; SRSF2 genotype: SRSF2 P95H/wt) | cell viability ([1]; SRSF2 genotype: SRSF2 wt/wt) | cell viability ([2]; SRSF2 genotype: SRSF2 P95H/wt) | cell viability ([2]; SRSF2 genotype: SRSF2 wt/wt) | cell viability ([3]; SRSF2 genotype: SRSF2 P95H/wt) | cell viability ([3]; SRSF2 genotype: SRSF2 wt/wt) | cell viability ([4]; SRSF2 genotype: P95H/wt) | cell viability ([4]; SRSF2 genotype: wt/wt)
22 | NC(=O)[C@@H]1CCCN1C(=O)[C@H](Cc1c[nH]cn1)NC(=O)[C@@H]1CCC(=O)N1 [Protirelin] | 99.8% and 93.1% | 104% | 99.2% | 108% | 101% | 100% | 102% | 100%
23 | Cc1ccc(S(=O)(=O)OCC(=O)Nc2ccc(C(=O)O)c(O)c2)cc1 | 95.9% and 95.6% | 97.9% | 95.7% | 102% | 99.7% | 101% | 94.2% | 101%
24 | COc1cc2nc(N3CCN(C(=O)C4COc5ccccc5O4)CC3)nc(N)c2cc1OC (stereo not drawn) [Doxazosin mesylate] | 94.7% and 100% | 95.9% | 105% | 101% | 92.2% | 105% | 92.7% | 96.5%
25 | COC(=O)C1=CO[C@@H](O[C@@H]2O[C@H](CO)[C@@H](O)[C@H](O)[C@H]2O)[C@@H]2C(CO)=CC[C@H]12 [Geniposide] | 98.8% and 85.3% | 87.9% | 84.1% | 100% | 94.9% | 92.3% | 99.6% | 89.8%
26 | CC(C)C(C(=O)O)N1C(=O)C(=Cc2ccc(Br)cc2)SC1=S (stereo not drawn) | 105% | 102% | 98.4% | 105% | 100% | 100% | 102% | 109%
27 | CCC(C)(C)c1ccc(CC(C)CN2C[C@@H](C)O[C@@H](C)C2)cc1 (stereo partly drawn) [Amorolfine Hydrochloride] | 79.9% and 81.9% | 99.7% | 66.2% | 71.5% | 81.8% | 81.4% | 49.3% | 71.5%
28 | CCCCN(Cc1ccc(C(=O)NO)cc1)C(=O)Nc1ccccc1 [Nexturastat A] | 23.9% and 35.1% | 45.5% | 6.74% | 21% | 7.82% | 2.04% | 3.08% | 7.67%
29 | CCOc1ccc(Cc2cc([C@@H]3O[C@H](CO)[C@@H](O)[C@H](O)[C@H]3O)ccc2Cl)cc1 [Dapagliflozin] | 93.8% and 97.1% | 105% | 102% | 96.9% | 95.9% | 99.4% | 97.7% | 105%
30 | COc1ncc(-c2cc(-c3ncc(CN4C[C@@H](C)O[C@@H](C)C4)o3)c3cn[nH]c3c2)cc1NS(C)(=O)=O | 53.5% and 58.5% | 61.2% | 42.6% | 37.1% | 23.5% | 27.3% | 13.1% | 25.8%
31 | CC[C@H]1OC(=O)[C@@](C)(F)C(=O)[C@H](C)[C@@H](O[C@@H]2O[C@H](C)C[C@H](N(C)C)[C@H]2O)[C@](C)(OC)C[C@@H](C)C(=O)[C@H](C)[C@H]2N(CCCCn3cc(-c4cccc(N)c4)nn3)C(=O)O[C@]12C [Solithromycin] | 91% and 93.4% | 91.2% | 107% | 101% | 89.4% | 94.9% | 94.1% | 93.5%
32 | C=C(c1ccc(C(=O)O)cc1)c1cc2c(cc1C)C(C)(C)CCC2(C)C [Bexarotene] | 84.9% and 95.7% | 87.6% | 85.7% | 106% | 89.4% | 103% | 33.3% | 63.5%
33 | CC1OC(OC2C(CO)OC(OCC3OC(OC(=O)C45CCC(C)(C)CC4C4=CCC6C7(C)CCC(OC8OCC(O)C(O)C8O)C(C)(CO)C7CCC6(C)C4(C)CC5)C(O)C(O)C3O)C(O)C2O)C(O)C(O)C1O (stereo not drawn) [Hederacoside D] | 98.3% and 104% | 101% | 95.7% | 103% | 105% | 99.3% | 97% | 103%
34 | C=C(Cc1ccccc1Cl)C(=O)OCC | 95.9% and 107% | 91.8% | 107% | 100% | 96.2% | 98.2% | 106% | 101%
35 | C[C@@H]1COC(Nc2ccc3ncnc(Nc4ccc(OCc5nccs5)c(Cl)c4)c3c2)=N1 [Varlitinib] | 86.5% and 83.2% | 88.1% | 89.2% | 109% | 91.7% | 96.3% | 87% | 88.2%
36 | NC(=O)c1ccc(I)c([N+](=O)[O-])c1 [Iniparib (BSI-201)] | 101% and 102% | 113% | 97.6% | 81.1% | 98.6% | 100% | 127% | 114%
37 | CCCCOc1cc(C(=O)NCCN(CC)CC)c2ccccc2n1 [Dibucaine (Cinchocaine) HCl] | 94.5% and 84% | 85.3% | 81.8% | 91.5% | 86.2% | 91.7% | 93.2% | 86.1%
38 | CCCc1cc(C(N)=S)ccn1 [Protionamide (Prothionamide)] | 99% and 98.7% | 101% | 98.8% | 102% | 95.4% | 102% | 100% | 112%
39 | O=C(c1ccc(F)cc1)N1CCCC(c2nc(-c3ccc(F)cc3)no2)C1 (stereo not drawn) | 75.7% and 78.6% | 76.6% | 66% | 73.9% | 80.1% | 84.1% | 64.8% | 72.7%
40 | OC[C@H]1OC(O)[C@H](O)[C@@H](O)[C@H]1O (stereo partly drawn) [D-Galactose] | 101% and 103% | 98.2% | 103% | 105% | 103% | 103% | 105% | 108%
41 | COc1c(C)c2c(c(O)c1C/C=C(\C)CCC(=O)O)C(=O)OC2 [Mycophenolic acid] | 49.9% and 48.3% | 43.2% | 42.2% | 41.6% | 10.9% | 3.65% | 13.9% | 13%
